High-throughput results deposited in PubChem by National Center for Advancing Translational Sciences (NCATS).
An excerpt weighted towards active compounds, which were near 7.3% of everything screened.
FMDV antiviral – blocks foot and mouth disease virus; FMDV antiviral cell-based qHTS; Potency, µM (titrated, usually from 57.9 µM), most hits filed as inhibitors; actives 1.2% (n = 410,000); calls by dose curve; tested in HEK293T cells; further: read-out not given here; nearly all actives have a fitted effect of over 45% in size
HCV inh – inhibitors of hepatitis C virus infection; Huh7.5.1 HCVcc-Cre infection, luciferase reporter, 44 h; Potency, µM (top dose mostly 41.8 µM), hits mostly inhibitors; actives 3.4% (n = 340,000); AID 651820; active means well fitted inhibition curve with a large enough effect; inconclusive means small, poorly fitted or top-dose-only effect, or another doubt; inactive means no such curve, though single readings can be large or run the other way
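HCVcc-Cre virus at an moi near 0.5 was added right after compound to cells cultured 4 h from seeding (1,000 cells/well). Luciferase activity was determined 44 h later, 15 min after substrate addition at RT.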
Vaccinia Venus – inhibitors of vaccinia virus (Venus reporter). actives 0.46% (n = 330,000). Vaccinia virus Venus reporter expression, fluorescence. AID 720580. Potency, µM (titrated, usually from 36.5 µM), actives largely listed as inhibitors; calls by dose curve; tested in A549 cells; further: nearly all actives have a fitted effect of over 30% in size
HCMV inh – blocks human cytomegalovirus replication; HFF cells, HCMV-luciferase reporter, 72 h; stronger effect = lower value; activity change, negative = inhibition, % at 57.5 µM; actives 4.5% (n = 410,000); in the data active means activity change below about -60%; inconclusive means no clear call, values can overlap the other calls; inactive means above about -39%
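Steps: HFFs plated, 16 h 37C; compounds added; HCMV-luciferase added to MOI 1 PFU/cell; 72 h 37C; OneGlo reagent, 5 min room temperature; luminescence read, normalized to controls.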
VACV mCherry inh – vaccinia inhibition (mCherry reporter); actives 0.63% (n = 310,000); Vaccinia virus mCherry reporter infection, fluorescence; Potency, µM (highest dose often 36.5 µM), usual class: inhibitors; calls by dose curve; tested in A549 cells; further: nearly all actives have a fitted effect of over 35% in size
Large screens that a line does not name were inactive; ! = a repeat was not active.

O=C(c1ccco1)N1N=C2CCCCCC2C1(O)C(F)(F)F (configuration not stated)	FMDV antiviral inconclusive, HCMV inh -66
COC(=O)C1=C(C)N(Cc2ccccc2)C(=NCCc2ccccn2)N[C@H]1c1cccc(C(F)(F)F)c1	HCV inh inconclusive, Vaccinia Venus inconclusive
COC(=O)[C@]12CCCCC=C1N(CCc1ccc(OC)c(OC)c1)C(=O)[C@H](CC(=O)N1CCCCC1)C2	none (no result: HCV inh)
Cc1ccccc1-n1nnnc1Sc1nnnn1-c1ccccc1	FMDV antiviral 8.91µM, HCV inh inconclusive, Vaccinia Venus inconclusive, HCMV inh inconclusive (no result: VACV mCherry inh)
COCC(=O)Nc1cc(C(=O)N2CCCC(C(N)=O)C2)cc2nc(-c3ccccc3)n(C)c12 (configuration not stated)	none (no result: HCV inh, HCMV inh)
O=C(NCCN1C(=O)S/C(=C\c2ccc(Cl)c(Cl)c2)C1=O)c1cnccn1	HCMV inh -66
COc1ccc(OC)c(CCNC(=O)c2cc3c(-c4ccccc4F)nn(C)c3s2)c1	FMDV antiviral inconclusive, Vaccinia Venus inconclusive, HCMV inh -90, VACV mCherry inh inconclusive (no result: HCV inh)
O=C(NCCCN1CCN(CCCNC(=O)c2ccc(F)cc2)CC1)c1ccc(F)cc1	HCV inh inconclusive
COc1ccc(Nc2cc3[nH]c(-c4cccc(C(F)(F)F)c4)cc3cn2)cc1	none (no result: FMDV antiviral, HCV inh, Vaccinia Venus, VACV mCherry inh)
COc1ccc(/C=N/Nc2nc(-c3cccnc3)nc3ccccc23)cc1OC	none
CN1C(=O)C2(NCCc3c2[nH]c2ccccc32)c2ccccc21 (configuration not stated)	none (no result: VACV mCherry inh)
O=C1Nc2ccccc2C(=O)N2[C@H](c3cccc(Br)c3)[C@@H]3C(=O)N(Cc4ccccc4)C(=O)[C@@H]3[C@H]12	HCMV inh -60.4
CCOn1c(=O)c(-c2ccc(C)cc2)[n+]([O-])c2ccccc21	HCMV inh -60 (no result: Vaccinia Venus, VACV mCherry inh)
CS(=O)(=O)C1=NSC2=NC(=O)/C(=C\c3ccc(OC(=O)c4ccco4)c(Br)c3)C(=N)N21	none (no result: Vaccinia Venus, VACV mCherry inh)
O=C(Nc1ccc(Cl)cc1)c1cnn2c1NC(c1ccccc1)=CC2c1ccccc1 (configuration not stated)	HCMV inh -102.2 (no result: HCV inh)
O=C(NCc1ccc(F)cc1)c1cc(C2CCCCN2C(=O)OCCF)on1 (configuration not stated)	none (no result: HCV inh)
CCc1ccccc1-n1c(SCC(=O)Nc2ccc(C)cc2)nc2n[nH]c(C)c2c1=N	FMDV antiviral inconclusive, Vaccinia Venus inconclusive, HCMV inh -69, VACV mCherry inh inconclusive (no result: HCV inh)
Cc1cc(C)n2nc(-c3ccc(Cl)cc3)nc2n1	none (no result: HCV inh)
Cc1ccc(-c2[nH]ncc2CN2CCN(C(=O)c3cccs3)CC2)cc1C	none (no result: HCV inh)
COc1ccc(C(=O)NN(C)c2nc(-c3ccccc3)nnc2C(F)(F)F)cc1	none
CC(=O)NCCNc1nc(-c2cccc(NS(C)(=O)=O)c2)nc2ccccc12	none (no result: HCV inh, Vaccinia Venus, HCMV inh, VACV mCherry inh)
CCOC(=O)Cn1cnc2c(nnn2-c2ccc(C)cc2)c1=O	HCMV inh -73.5 (no result: Vaccinia Venus, VACV mCherry inh)
Cc1ccc(N(CCC(=O)O)S(=O)(=O)c2ccc(C)cc2)cc1	none
Cc1ccc(C)c(N2CCN(C(=O)CN3C(=O)CSc4c3c(C)nn4-c3ccccc3)CC2)c1	FMDV antiviral 35.5µM (no result: HCV inh)
COc1ccc(S(=O)(=O)Nc2ccc3c(c2)N(C(C)=O)CCC3)cc1	FMDV antiviral inconclusive, HCV inh inconclusive, HCMV inh -62
COc1ccc(C(=O)N2CCC3(CCN(Cc4ccccc4OC)CC3)CC2)cc1	none (no result: HCV inh, Vaccinia Venus, HCMV inh, VACV mCherry inh)
CN(C(=O)c1cnc(N2CCN(c3ncccn3)CC2)c2ccccc12)c1ccc(Cl)cc1	FMDV antiviral 20µM, HCV inh inconclusive, HCMV inh inconclusive
CCn1c(=O)n(-c2ccc(C)c(F)c2)c(=O)c2sc3ccccc3c21	none (no result: HCV inh)
CCOCCCn1c(SCC(=O)Nc2ccccc2)nc2ccccc2c1=O	Vaccinia Venus inconclusive
Cc1sc2ncnc(N3CCC(C(=O)Nc4nc(-c5cccs5)cs4)CC3)c2c1C	HCV inh inconclusive
Cc1cccc(OCCCC(=O)Nc2ccc(S(=O)(=O)Nc3nccs3)cc2)c1C	none
COc1ccc(-n2nnnc2-c2ccccc2)cc1	HCMV inh -60.4, VACV mCherry inh inconclusive (no result: FMDV antiviral)
CC(CNC(=O)c1ccc(Cn2c(=O)c3cccn3c3cccnc32)cc1)c1ccccc1 (configuration not stated)	HCMV inh inconclusive (no result: HCV inh)
CCCn1nc(C(=O)Nc2cc(OCC)c(N3CCOCC3)cc2OCC)c2ccccc2c1=O	FMDV antiviral inconclusive, HCMV inh -92 (no result: Vaccinia Venus, VACV mCherry inh)
Cc1ccc(C)c(Nc2nnc(-c3ccc(C)c(S(=O)(=O)NCC4CCCO4)c3)c3ccccc23)c1 (configuration not stated)	HCMV inh -103.8 (no result: HCV inh)
CCN(c1cccc(C(F)(F)F)c1)S(=O)(=O)c1ccc2c(c1)CCN2C(=O)C1CC1	FMDV antiviral 14µM, HCV inh inconclusive, Vaccinia Venus inconclusive, HCMV inh -82, VACV mCherry inh inconclusive
COCCNC(C(=O)Nc1ccc([N+](=O)[O-])cc1Br)c1ccccc1 (configuration not stated)	FMDV antiviral inconclusive, HCMV inh -82
COc1cccc(CN(C)C(=O)CSCC(=O)Nc2cccc(C)c2)c1OC	none (no result: Vaccinia Venus, VACV mCherry inh)
COc1ccc(COC(=O)C2=C(C)NC(=O)NC2c2ccc(F)cc2)cc1 (configuration not stated)	FMDV antiviral 25µM, HCV inh inconclusive, HCMV inh -75
CSc1nc2ccc(Cl)cc2[nH]1	HCV inh inconclusive (no result: Vaccinia Venus, VACV mCherry inh)
COCCCn1cnn2c(=O)c3ccccc3nc2c1=O	none (no result: FMDV antiviral, HCV inh, Vaccinia Venus, VACV mCherry inh)
Clc1ccc(CNC2CCN(Cc3ccccc3)CC2)cc1	HCV inh 8.9µM
CSc1ncccc1C(=O)N1CCN(S(=O)(=O)c2ccc3ccccc3c2)CC1	HCV inh inconclusive, HCMV inh -83.0 (no result: Vaccinia Venus, VACV mCherry inh)
COc1ccc(S(=O)(=O)N2CCN(C(=O)c3cc(-c4ccc(Br)cc4)n[nH]3)CC2)cc1OC	FMDV antiviral inconclusive, HCV inh inconclusive, Vaccinia Venus inconclusive, HCMV inh -72!
CCOC(=O)c1c(C)[nH]c(C(=O)Nc2ccc(C)c(Cl)c2)c1C	none (no result: FMDV antiviral, Vaccinia Venus, HCMV inh, VACV mCherry inh)
Cc1c(C#N)c(NC(=O)CCl)n(Cc2ccccc2)c1C	FMDV antiviral 11.2µM, HCV inh inconclusive, Vaccinia Venus inconclusive, HCMV inh inconclusive, VACV mCherry inh inconclusive
CCOc1ccc(S(=O)(=O)Nc2ccc3c(c2)CCCN3S(=O)(=O)c2ccc(C)cc2)cc1	HCMV inh -65 (no result: HCV inh)
COc1cccc(-c2cn3c(n2)sc2cc(C(=O)NCCCc4ccccc4)ccc23)c1	none (no result: HCV inh, HCMV inh)
COC(=O)[C@H]1[C@H](CO)[C@H]2Cn3c(cccc3=O)[C@@H]1N2Cc1cocn1	none (no result: FMDV antiviral, HCV inh, Vaccinia Venus, VACV mCherry inh)
CC(C)(C)C1CCc2nc(NC(=O)COc3ccccc3[N+](=O)[O-])sc2C1 (configuration not stated)	HCMV inh -91 (no result: HCV inh)
